{
  "source": "paper PMC8384837",
  "about": "“Expanding the binding specificity for RNA recognition by a PUF domain”",
  "test_in_all_cases": "yeast three-hybrid, YBZ-1, SC-Leu-His + 0.5 mM 3-AT, 4 days",
  "conditions_in_all_cases": "tags: N-Gal4 AD-HA kept; label: inside an RPR1-promoter hybrid RNA with tandem MS2 sites; ssRNA",
  "key": {"[1]": {"target": "PUM1 PUF domain R3-LFT (Homo sapiens, UniProt Q14671 828-1176, C935L;R936F;Q939T)", "how_it_was_run": "(§1)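 Sequencing with Illumina followed PCR amplification of the repeat regions from transformants grown four days on SC-Leu (input) or SC-Leu-His + 0.5 mM 3-AT (selection). The transformants were strain YBZ-1 with a LexA–MS2 coat fusion and a HIS3 reporter, carrying Pumilio-1 PUF domain libraries and matching RNA elements. The interaction score is the log change in variant frequency from input to selection, computed in log2 with a pseudocount of 1 for absent variants.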"}, "[2]": {"target": "PUM1 PUF domain R3-IFV (Homo sapiens, UniProt Q14671 828-1176, C935I;R936F;Q939V)", "how_it_was_run": "as §1"}, "[3]": {"target": "PUM1 PUF domain R3-DHV (Homo sapiens, UniProt Q14671 828-1176, C935D;R936H;Q939V)", "how_it_was_run": "as §1"}, "[4]": {"target": "PUM1 PUF domain R7-RSR (Homo sapiens, UniProt Q14671 828-1176, S1079R;N1080S;E1083R)", "how_it_was_run": "as §1"}, "[5]": {"target": "PUM1 PUF domain R8-KFA (Homo sapiens, UniProt Q14671 828-1176, N1122K;Y1123F;Q1126A)", "how_it_was_run": "as §1"}, "[6]": {"target": "PUM1 PUF domain R5-LYG (Homo sapiens, UniProt Q14671 828-1176, C1007L;R1008Y;Q1011G)", "how_it_was_run": "as §1"}, "[7]": {"target": "T1, PUM1 PUF domain R6-CWR (Homo sapiens, UniProt Q14671 828-1176, N1043C;Y1044W;Q1047R)", "T1 sequence": "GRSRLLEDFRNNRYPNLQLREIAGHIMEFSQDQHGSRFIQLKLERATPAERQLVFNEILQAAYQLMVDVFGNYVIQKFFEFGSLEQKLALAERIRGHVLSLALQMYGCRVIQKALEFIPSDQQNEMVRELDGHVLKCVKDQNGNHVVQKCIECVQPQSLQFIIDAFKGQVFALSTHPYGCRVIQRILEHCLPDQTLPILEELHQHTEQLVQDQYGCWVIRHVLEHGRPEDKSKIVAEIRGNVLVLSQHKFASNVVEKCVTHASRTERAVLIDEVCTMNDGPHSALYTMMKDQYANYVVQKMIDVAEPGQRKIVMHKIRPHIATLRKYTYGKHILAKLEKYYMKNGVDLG", "how_it_was_run": "as §1"}, "[8]": {"target": "PUM1 PUF domain R1-KVS (Homo sapiens, UniProt Q14671 828-1176, S863K;R864V;Q867S)", "how_it_was_run": "as §1"}, "[9]": {"target": "PUM1 PUF domain R5-WHC (Homo sapiens, UniProt Q14671 828-1176, C1007W;R1008H;Q1011C)", "how_it_was_run": "as §1"}, "[10]": {"target": "PUM1 PUF domain R5-FHT (Homo sapiens, UniProt Q14671 828-1176, C1007F;R1008H;Q1011T)", "how_it_was_run": "as §1"}},
  "data": [
    {"sequence": "GGCUAGAACUAGUGGAUCCCCCGGCGCCCGGCGGCUCGAGCCCGGGUAAGUGUAAGUAGUCUGCAUGCCGCCGGGCGCCAUGCCUGCAGGUCGACUCUAGAAAACAUG", "values": [
      {"measurement": "binding signal", "setting": "[1]", "value": "6.89 log2 enrichment (interaction score)"},
      {"measurement": "binding signal", "setting": "[2]", "value": "3.32 log2 enrichment (interaction score)"},
      {"measurement": "binding signal", "setting": "[3]", "value": "1.77 log2 enrichment (interaction score)"}
    ]},
    {"sequence": "GGCUAGAACUAGUGGAUCCCCCGGCGCCCGGCGGCUCGAGCCCGGGUAAGUCUAAAUAGUCUGCAUGCCGCCGGGCGCCAUGCCUGCAGGUCGACUCUAGAAAACAUG", "values": [
      {"measurement": "binding signal", "setting": "[4]", "value": "3.42 log2 enrichment (interaction score)"}
    ]},
    {"sequence": "GGCUAGAACUAGUGGAUCCCCCGGCGCCCGGCGGCUCGAGCCCGGGUAAGUUUAAAUAGUCUGCAUGCCGCCGGGCGCCAUGCCUGCAGGUCGACUCUAGAAAACAUG", "values": [
      {"measurement": "binding signal", "setting": "[4]", "value": "4.84 log2 enrichment (interaction score)"}
    ]},
    {"sequence": "GGCUAGAACUAGUGGAUCCCCCGGCGCCCGGCGGCUCGAGCCCGGGUAAGUGUAAAUAGUCUGCAUGCCGCCGGGCGCCAUGCCUGCAGGUCGACUCUAGAAAACAUG", "values": [
      {"measurement": "binding signal", "setting": "[5]", "value": "4.75 log2 enrichment (interaction score)"},
      {"measurement": "binding signal", "setting": "[6]", "value": "3.46 log2 enrichment (interaction score)"},
      {"measurement": "binding signal", "setting": "[7]", "value": "5.42 log2 enrichment (interaction score)"},
      {"measurement": "binding signal", "setting": "[2]", "value": "4.8 log2 enrichment (interaction score)"},
      {"measurement": "binding signal", "setting": "[3]", "value": "4.2 log2 enrichment (interaction score)"}
    ]},
    {"sequence": "GGCUAGAACUAGUGGAUCCCCCGGCGCCCGGCGGCUCGAGCCCGGGUAAGCGUAAAUAGUCUGCAUGCCGCCGGGCGCCAUGCCUGCAGGUCGACUCUAGAAAACAUG", "values": [
      {"measurement": "binding signal", "setting": "[5]", "value": "6.97 log2 enrichment (interaction score)"}
    ]},
    {"sequence": "GGCUAGAACUAGUGGAUCCCCCGGCGCCCGGCGGCUCGAGCCCGGGUAAGUGUAAUUAGUCUGCAUGCCGCCGGGCGCCAUGCCUGCAGGUCGACUCUAGAAAACAUG", "values": [
      {"measurement": "binding signal", "setting": "[1]", "value": "5.16 log2 enrichment (interaction score)"},
      {"measurement": "binding signal", "setting": "[2]", "value": "4.5 log2 enrichment (interaction score)"}
    ]},
    {"sequence": "GGCUAGAACUAGUGGAUCCCCCGGCGCCCGGCGGCUCGAGCCCGGGUAAGUGUAAAUCGUCUGCAUGCCGCCGGGCGCCAUGCCUGCAGGUCGACUCUAGAAAACAUG", "values": [
      {"measurement": "binding signal", "setting": "[8]", "value": "5.01 log2 enrichment (interaction score)"}
    ]},
    {"sequence": "GGCUAGAACUAGUGGAUCCCCCGGCGCCCGGCGGCUCGAGCCCGGGUAAGUGUCAAUAGUCUGCAUGCCGCCGGGCGCCAUGCCUGCAGGUCGACUCUAGAAAACAUG", "values": [
      {"measurement": "binding signal", "setting": "[9]", "value": "3.6 log2 enrichment (interaction score)"},
      {"measurement": "binding signal", "setting": "[10]", "value": "2.81 log2 enrichment (interaction score)"}
    ]},
    {"sequence": "GGCUAGAACUAGUGGAUCCCCCGGCGCCCGGCGGCUCGAGCCCGGGUAAGUGUAAAUUGUCUGCAUGCCGCCGGGCGCCAUGCCUGCAGGUCGACUCUAGAAAACAUG", "values": [
      {"measurement": "binding signal", "setting": "[8]", "value": "4.64 log2 enrichment (interaction score)"}
    ]},
    {"sequence": "GGCUAGAACUAGUGGAUCCCCCGGCGCCCGGCGGCUCGAGCCCGGGUAAGUGUUAAUAGUCUGCAUGCCGCCGGGCGCCAUGCCUGCAGGUCGACUCUAGAAAACAUG", "values": [
      {"measurement": "binding signal", "setting": "[6]", "value": "2.42 log2 enrichment (interaction score)"}
    ]}
  ]
}
